45 compounds from PubChem BioAssay AID1851 (National Center for Advancing Translational Sciences (NCATS), 2009) can be followed below.

Among all 16,000 compounds or so, about 5,700 (36%) were called active. About 24% were inconclusive and are not listed. This is one part of the list. Unmarked numbers belong to inactive results. The call rests on the fitted dose curve; in most records, active means well fitted curve in the direction sought with a large enough effect; inconclusive means small, poorly fitted or top-dose-only effect, or effect the other way; inactive means no such curve, though single readings can be large or run the other way. Peptide text beside a SMILES is read from it. * marks the point of attachment. Cbz = O=C(OCc1ccccc1)*
On the % scale 0 is the no-effect control and ±100 the full control effect.

Cytochrome P450 1A2 (Homo sapiens), sequence (P05177 whole entry, looked up): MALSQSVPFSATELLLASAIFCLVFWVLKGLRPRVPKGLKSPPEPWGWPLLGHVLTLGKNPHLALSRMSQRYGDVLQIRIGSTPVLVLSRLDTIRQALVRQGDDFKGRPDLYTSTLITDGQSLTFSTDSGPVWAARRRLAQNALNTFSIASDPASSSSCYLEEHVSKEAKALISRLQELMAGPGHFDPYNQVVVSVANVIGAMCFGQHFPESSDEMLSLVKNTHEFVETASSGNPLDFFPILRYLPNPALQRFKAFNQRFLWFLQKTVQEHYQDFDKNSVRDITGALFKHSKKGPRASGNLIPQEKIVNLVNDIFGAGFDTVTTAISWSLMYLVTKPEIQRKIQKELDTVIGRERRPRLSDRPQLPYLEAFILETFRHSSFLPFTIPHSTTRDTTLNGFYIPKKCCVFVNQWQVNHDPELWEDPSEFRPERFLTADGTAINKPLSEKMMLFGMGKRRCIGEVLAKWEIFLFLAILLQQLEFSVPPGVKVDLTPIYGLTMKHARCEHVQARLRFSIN

The assay addresses Cytochrome P450 1A2 (Homo sapiens) (UniProt P05177). As to the kind of experiment: Cytochrome panel assay with activity outcomes. Particulars: recombinant CYP, pro-luciferin dealkylation, luminescence, p450-cyp1a2; series mostly up to 57.1 µM; activity, negative = inhibition: at the top concentration.
As for `O=C(O)c1cc2ccccc2c(S(=O)(=O)O)c1O`, the activity, negative = inhibition was 6.64% [at 11.4 µM].
`COC(=O)[C@@H]1C[C@H]1[C@@H](NC(=O)c1ccccc1)c1ccccc1`: the AC50 – broadly, the concentration at which the activity in the assay is half-maximal – was 5.01 µM (active).
Regarding `O=C1CC(N2CCOCC2)C(=O)N1c1cccc(Cl)c1` (stereo not given), the “activity, negative = inhibition” value was 2.37%.
Same read-out and setting: the value for `CC[C@@]1(O)C(=O)OCc2c1cc1n(c2=O)Cc2cc3c(CN(C)C)c(O)ccc3nc2-1` was -17.9% [at 2.29 µM].
As for `C[C@@H]1O[C@@H](O)[C@@H](O)[C@H](O)[C@H]1O`, the “activity, negative = inhibition” value was -2.48% [at 11.4 µM].
Consider `COC(=O)[C@@]1(Cc2ccccc2)[C@H]2c3cc(C(=O)N4CCCC4)n(Cc4ccc(S(C)(=O)=O)cc4)c3C[C@H]2CN1C(=O)c1ccccc1`, for which the “activity, negative = inhibition” value was -17%.
The same measure, in the same setting: the value for `CC(C)(C)N1C(=O)[C@H]2[C@H]3[C@H](O)[C@H](O)C/C(=N/OC[C@@H](O)COCc4ccco4)[C@@H]3CC[C@@H]2C1=O` was 4.56% [at 11.4 µM]; that for `Cc1[nH]c2ccccc2c1C(c1ccccn1)N1CCC(C)CC1` (stereo not given) was -17.7%.
In the case of `CCN1C(=O)[C@H]2[C@H]3[C@H](O)[C@H](O)C/C(=N/O[C@@H]4O[C@@H](COC(C)=O)[C@@H](OC(C)=O)[C@@H](OC(C)=O)[C@H]4OC(C)=O)[C@@H]3CC[C@@H]2C1=O`, the activity, negative = inhibition was -12.6% [at 11.4 µM].
Regarding `CCCCc1ccc(NC(=S)NCc2cccs2)cc1`, the concentration at half-maximal activity (AC50) was 8.91 µM (active).
`COc1ccccc1CNc1ccnc(-c2ccc3c(c2)OCO3)n1`: the AC50 was 0.631 µM (active).
As for `CCOc1ccc(NC(=S)N(Cc2ccc(Cl)cc2)Cc2ccco2)cc1`, the AC50 was 3.55 µM (active).
Consider `Cc1ccc(S(=O)(=O)N2CCN(C(=O)C3COc4ccccc4O3)CC2)cc1C` (stereo not given), for which the “activity, negative = inhibition” value was -49%.
Turning to `CC1CCN(CCCn2c(=S)[nH]c3ccc(N4CCOCC4)cc3c2=O)CC1`, the “activity, negative = inhibition” value was -26.7%.
As for `CCOc1ccc2nc3cc(N=Nc4ccc(N)nc4N)ccc3c(N)c2c1`, the AC50 was 0.794 µM (active).
For `O=C(c1cccc(F)c1)N1CCC2(CC1)CCN(c1ccccc1)CC2`, the AC50 was 15.8 µM (active).
On the same count and under the same terms, the value for `O=S(=O)(Cc1cc(Oc2ccccc2)nc(-c2ccccc2)n1)c1ccccc1` was 0.708 µM (active).
Take `CN(C)S(=O)(=O)Nc1ccccn1`: the activity, negative = inhibition was -5.82% [at 11.4 µM].
On the same count and under the same terms, then `CCC(=O)NNC(=O)CCC(=O)Nc1ccccc1`, with 2.63%.
In the case of `COC(=O)C1=C(C)OC(N)=C(C#N)C1c1cc(OC)ccc1OC` (stereo not given), the concentration at half-maximal activity (AC50) is 15.8 µM (active).
For `CC(=O)NCCC(=O)Nc1sc2c(c1-c1nc3ccccc3[nH]1)CCCC2`, the AC50 is 7.08 µM (active).
In the case of `O=C(CSCc1c(F)cccc1Cl)NCC1CCCO1` (stereo not given), the AC50 is 15.8 µM (active).
`Nc1ccc2c3c(cccc13)C(=O)NC2=O`: the AC50 was 1 µM (active).
As for `CCn1c(SCC(=O)Nc2ccc3c(c2)OCCO3)nc2c(c1=O)SC(C)C2` (stereo not given), the AC50 is 12.6 µM (active).
With `CCC[C@H]1C[C@H](C(=O)N[C@H]([C@@H]2O[C@H](SC)[C@@H](O)[C@H](O)[C@@H]2O)[C@H](C)O)N(C)C1`, the “activity, negative = inhibition” value is -2.92% [at 25.6 µM].
On the same count and under the same terms, then `Cn1c(=O)c2c(nc(N3CCN(c4ccccn4)CC3)n2Cc2ccc(Cl)cc2Cl)n(C)c1=O`, with -9.51%; and `O=C(c1cccc(F)c1)N1CCC2(CC1)CN(c1ccncc1)C2`, with -7.68%.
As for `CN1CCc2nc(N)nc(-c3nc(N)nc4c3CN(C)CC4)c2C1`, the activity, negative = inhibition was -3.87% [at 2.29 µM].
The same measure, in the same setting: the value for `COC(=O)c1ccc2ccn(CC(=O)NC3CCCCC3)c2c1` was -26.7%.
Consider `C#CCCCO/N=C1/C[C@@H](O)[C@@H](O)[C@@H]2[C@@H]3C(=O)N(Cc4ccccc4)C(=O)[C@H]3CC[C@@H]12`, for which the activity, negative = inhibition is 6.78% [at 11.4 µM].
With `CS(=O)(=O)Nc1cccc(-c2cncnc2NCc2cccs2)c1`, the AC50 was 15.8 µM (active).
For the compound `Cc1nc(-c2cccnc2)sc1C(N)=O`, the AC50 is 14.1 µM (active).
Same read-out and setting: the value for `O=C(NC1(C(F)(F)F)NC(=O)N(Cc2cccnc2)C1=O)c1ccccc1` (stereo not given) was 6.31 µM (active).
For `O=C(C=C1SCCS1)/C=C/c1ccco1`, the AC50 was 11.2 µM (active).
As for `N#C/C(=C\c1ccc(O)c(O)c1)C(=O)NCCCc1ccccc1`, the AC50 is 12.6 µM (active).
As to `COC(=O)N1CCC2(CC1)CN(C(=O)Nc1ccc(OC)cc1)C2`, the “activity, negative = inhibition” value is -0.895%.
Turning to `NC([N-]/N=C/c1ccccn1)=[S]=[Fe].O=S(=O)(O)O`, the “activity, negative = inhibition” value was 15.8% [at 2.29 µM].
Same read-out and setting: the value for `O=C(c1cnccn1)N1CCC[C@@]2(CCN(Cc3cc(C(F)(F)F)cc(C(F)(F)F)c3)C2)C1` was -0.958%.
As to `CC(C)(C)c1cc2cccnc2n1Cc1ccccc1`, the AC50 was 14.1 µM (active).
Take `CC(C)[C@H](NC(=O)OCc1ccccc1)C(=O)N[C@H](C=O)Cc1ccccc1` (Cbz-Val-Phe-aldehyde): the “activity, negative = inhibition” value is -20.6%.
For the compound `COc1ccc(-c2nc(NC(=O)c3ccccc3)sc2-c2ccc([N+](=O)[O-])cc2)cc1`, the “activity, negative = inhibition” value is -4.3%.
As for `CC(=O)NC1=NC(=O)C(C)S1` (stereo not given), the “activity, negative = inhibition” value was 1.33%.
Still for that read-out and setting: then `C[C@@H](c1ccccc1)N1C(=O)[C@H]2[C@H]3[C@H](O)[C@H](O)C/C(=N/OCc4ccccc4)[C@@H]3CC[C@@H]2C1=O`, with -7.71% [at 11.4 µM].
With `COc1ccc(C(=O)N2CCC3(CC2)CCN(c2ncccn2)CC3)cc1`, the “activity, negative = inhibition” value was -11.8%.
Regarding `COc1ccc(-n2nc3cc(C)c(NC(=S)NC(=O)c4ccccc4C)cc3n2)cc1`, the “activity, negative = inhibition” value is -17.3%.
